High-throughput results (PubChem BioAssay)
This is a sample that favours compounds with a hit; in the whole collection about 2.8% have one here.
mTORC1 inh = mTORC1 pathway inhibition measured by phospho-rpS6. actives 0.78% (n = 44,000). Potency, µM (top dose mostly 38.3 µM), inactives show at the highest dose activity change, negative = inhibition, most hits filed as inhibitors. Tsc2-/- p53-/- MEF, phospho-rpS6 immunofluorescence/PI, 24 h. AID 493208;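 also: plate controls were DMSO for no effect and rapamycin for full effect; nearly all actives have a fitted effect of over 50% in size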
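Tsc2-/-, p53-/- MEFs (empty-vector stable line) in DMEM + 10% FBS were treated with compounds 24 h at 37 degree Celsius, fixed, and immunostained for phospho-rpS6 (Alexa-488) with propidium iodide counterstain. Laser-scanning cytometry gave % positive cells, normalized against 7.5 nM rapamycin and DMSO.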
GALC G270D act = enhancers of human galactocerebrosidase G270D mutant activity in cells | P54803 | 145M-Twi-hGALC-G270D cells (Twitcher mouse brain line with human GALC G270D), HMU-beta-Gal fluorescence, 48 h | Potency, µM (highest dose often 57.5 µM), hits mostly activators | actives 0.1% (n = 45,000) | AID 1159614; also: 0% is about no effect; nearly all actives have a fitted effect of over 65% in size
Target sequence (P54803 whole entry G286D): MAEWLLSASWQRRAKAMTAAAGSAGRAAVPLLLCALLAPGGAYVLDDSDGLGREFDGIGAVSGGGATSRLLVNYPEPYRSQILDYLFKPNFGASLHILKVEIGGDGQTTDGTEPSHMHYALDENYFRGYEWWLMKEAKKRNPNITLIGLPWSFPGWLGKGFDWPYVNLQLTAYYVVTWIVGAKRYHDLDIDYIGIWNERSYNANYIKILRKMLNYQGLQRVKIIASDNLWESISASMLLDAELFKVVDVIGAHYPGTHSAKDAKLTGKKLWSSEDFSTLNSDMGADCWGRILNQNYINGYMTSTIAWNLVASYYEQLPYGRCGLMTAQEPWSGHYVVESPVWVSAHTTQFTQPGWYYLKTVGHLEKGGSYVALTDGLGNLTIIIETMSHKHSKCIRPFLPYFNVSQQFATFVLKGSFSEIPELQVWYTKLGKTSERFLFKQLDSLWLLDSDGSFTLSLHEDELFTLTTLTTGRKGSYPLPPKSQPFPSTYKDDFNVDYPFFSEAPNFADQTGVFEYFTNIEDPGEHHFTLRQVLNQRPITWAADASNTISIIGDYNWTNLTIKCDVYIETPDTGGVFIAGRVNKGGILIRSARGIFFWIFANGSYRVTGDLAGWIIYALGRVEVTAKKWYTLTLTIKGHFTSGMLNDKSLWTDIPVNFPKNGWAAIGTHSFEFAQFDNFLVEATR
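Fluorescence readout: HMU-β-gal cleavage by mutant GALC (0.1 mM final, citrate/phosphate pH 5.2 with 1 mg/mL taurocholate), stopped with carbonate/bicarbonate plus Triton X-100. Cells: murine Twitcher 145M-Twi expressing human G270D GALC; qHTS for activators.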
S16 F2sN tox = S16 Schwann cell cytotoxicity. S16 Pmp22-F2sN Schwann cells viability, CellTiter-Glo, 24 h. Potency, µM (top dose mostly 57.5 µM), inactives show at the top dose activity change, negative = cytotoxicity, hits mostly cytotoxic. actives 0.48% (n = 43,000). AID 1508642; also: % is scaled to controls: 0 for no effect and ±100 for the full control effect; nearly all actives have a fitted effect of over 65% in size
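Viability was measured by CellTiter-Glo luminescence (15 min, room temperature). This followed 24 h at 37 °C of compound exposure (23 nL pin transfer) in S16 Pmp22-F2sN Schwann cells, 500-1,000 per well.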
PMP22 txn prim = PMP22 gene transcription modulation; S16 Pmp22-F2sN Schwann cells (luciferase reporters placed in the Pmp22 gene), FLuc/NLuc coincidence luminescence, 24 h; Potency, µM (highest dose often 57.5 µM), without a hit: top-dose activity change, negative = inhibition, usual class: inhibitors; actives 2% (n = 43,000); AID 1508649; active = clear falling dose curves in both reporters; inconclusive = both reporters move, but less clearly or upward; inactive = either reporter flat; the % is the NLuc reporter signal; also: % is scaled to controls: 0 for no effect and ±100 for the full control effect
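Luminescent read-out of sequential FLuc and NLuc signals from a reporter embedded in the Pmp22 3' UTR of S16 Schwann cells, taken after 24 h compound exposure at 37C; compounds reducing both signals score as inhibitors of expression.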
* marks the source's active call; other numbers are inactive results; i = inactive; ? = inconclusive; · = not tested or not shown. Unless noted, calls follow the shape of the dose curve; as a rule, active = well fitted curve in the direction sought with a large enough effect; inconclusive = small, poorly fitted or top-dose-only effect, or another doubt; inactive = no such curve, though single readings can be large; an effect the other way counts as inactive or inconclusive. Potency is read from the fitted curve at half-maximal effect.

SMILES	mTORC1 inh	GALC G270D act	S16 F2sN tox	PMP22 txn prim
COc1cc(C(=O)NC(c2ccc(Cl)cc2)c2cc(Cl)c3cccnc3c2O)cc(OC)c1OC (stereo not given)	0%	i	3.2µM*	?
CC1=C(C(=O)Nc2cccc(C(F)(F)F)c2)C(c2ccccn2)n2ncnc2N1 (stereo not given)	2%	i	14%	-2%
COc1ccccc1Cn1c(CNS(=O)(=O)c2ccccc2Cl)nc2cccnc21	3%	i	9%	-12%
COc1ccc(-c2nc3ccccc3o2)cc1NC(=O)C(C)Oc1ccc(Cl)cc1Cl (stereo not given)	-17%	i	0%	14µM*
COc1cccc(C(=O)NC(c2ccc(Cl)cc2)c2cc(Cl)c3cccnc3c2O)c1 (stereo not given)	-2%	i	5µM*	4.6µM*
COc1ccc2c(c1)sc1ncc(C(=O)NCc3ccc(OC(C)C)cc3)c(=O)n12	-2%	i	10%	-14%
CCOc1ccc(S(=O)(=O)N(C(C)=O)c2ccc3oc(C)c(C(=O)OC)c3c2)cc1	6.6µM*	i	?	5.4µM*
Cc1ccc(/C=C/c2onc(C)c2S(=O)(=O)N2CCC(C(=O)N3CCN(c4ccccc4F)CC3)CC2)cc1	-4%	i	9%	-17%
CCOCCCNC(=O)c1ccc(Cn2c(=O)c3cccn3c3cccnc32)cc1	-15%	i	21%	11µM*
COc1cc(CNCCSc2nnnn2C)cc(Cl)c1OCc1ccccc1	?	i	?	?
CCOc1ccc(NC(=O)c2nc(S(=O)(=O)Cc3ccccc3F)ncc2Cl)cc1	3.7µM*	i	5µM*	1.3µM*
CCN(CCN(C)C)C(=O)C1CCN(S(=O)(=O)c2c(C)noc2/C=C/c2ccccc2F)CC1	18µM*	i	?	?
COc1ccc(-c2csc3ncnc(Nc4ccc(OC)cc4OC)c23)cc1	0%	i	-21%	?
COc1ccc(N2CCN(C(=O)CCc3c(C)nn(-c4ccc(N5CCCC5)nn4)c3C)CC2)cc1	-16%	·	·	·
COc1ccc(-c2cc(C(F)(F)F)nc(S(=O)(=O)CCCC(=O)Nc3ccccc3C(F)(F)F)n2)cc1OC	18µM*	i	?	?
CC(C)NC(=O)C1CCC(Cn2c(=O)c3sccc3n(CC(=O)Nc3ccccc3)c2=O)CC1 (stereo not given)	1%	i	25µM*	?
COC(=O)c1c(C)oc2ccc(N(C(=O)c3ccncc3)S(=O)(=O)c3ccc(Br)cc3)cc12	?	i	?	?
Oc1cccc(-c2c3nc(c(-c4cccc(O)c4)c4ccc([nH]4)c(-c4cccc(O)c4)c4nc(c(-c5cccc(O)c5)c5ccc2[nH]5)CC4)C=C3)c1	·	i	·	·
Cc1cccc(Cn2c(=O)n(CC3CCC(C(=O)N4CCOCC4)CC3)c(=O)c3sccc32)c1 (stereo not given)	-1%	i	?	?
COc1ccc(-c2nnc(SCc3cc(=O)c4cc(C)cc(C)c4[nH]3)n2C)cc1	?	i	?	14µM*
CCOc1ccccc1NC(=O)CN1C(=O)C(=O)c2ccccc21	2.6µM*	i	-30%	?
CC(C)n1c(=N)c(C(=O)NCc2cccnc2)cc2c(=O)n3ccccc3nc21	-3%	4µM*	-1%	?
Cc1ccc(CN2COc3ccc4c(C)cc(=O)oc4c3C2)cc1	0%	25µM*	3%	?
COc1ccccc1CN1C(=O)C(=O)c2cccc(C)c21	-2%	i	?	-71%
COc1ccc(N(C)C(=O)c2cc(S(=O)(=O)N3CCc4ccccc43)cn2C)c(OC)c1	?	i	1%	?
COc1cccc(CNC(=O)N2CCc3c(sc4c3CCCC4)C2c2ccc(F)cc2)c1 (stereo not given)	9%	i	?	?
Cc1ccc(Cl)cc1N1CCN(C(=O)c2ccc(CS(=O)(=O)c3ccccc3C)o2)CC1	-12%	i	7%	?
CCOc1ccccc1NC(=O)Cn1c(=O)n(CC(=O)NCc2ccccc2Cl)c(=O)c2sccc21	-3%	i	28µM*	?
COc1ccc(-c2nc3cc(NC(=O)Cc4ccc(Cl)cc4)ccc3o2)cc1OC	4.1µM*	i	7%	?
